From PubChem BioAssay (NCATS) come the findings set out here.

The structures appear in SMILES notation. Records with an inconclusive call do not appear. Unmarked numbers belong to inactive results. Activity calls are given as the source filed them. The call rests on the fitted dose curve; in most records, active means well fitted curve in the direction sought with a large enough effect; inconclusive means small, poorly fitted or top-dose-only effect, or another doubt; inactive means no such curve, though single readings can be large; an effect the other way counts as inactive or inconclusive.

One test deals with HEK293. The test can be described thus: Cytotoxic Profiling of Annotated Libraries Using Quantitative High-Throughput Screening (AID 1296008). Further: nearly all actives have a fitted effect of over 60% in size. Further: potency means the concentration at half of the fitted maximal effect. On max response: on the % scale 0 is the no-effect control and ±100 the full control effect. The conditions noted are these: Five cell lines viability, CellTiter-Glo ATP luminescence, 48-72 h; max response: active compounds read low. In a few lines:
(§1)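 Cells exposed to compounds for 48 or 72 hr at 37 degrees Celsius. Viability read as ATP-coupled luminescence with CellTiter-Glo after 10 min at room temperature.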
For orientation: ATP-based viability assays read luminescence as a measure of living cells.

For test [1], the system named is HaCat. The description is as above. The following applies: Five cell lines viability, CellTiter-Glo ATP luminescence, 48-72 h; max response: active compounds read low. The method, boiled down: as §1
A further test concerns NIH3T3. The test is described as above. The conditions noted are these: Five cell lines viability, CellTiter-Glo ATP luminescence, 48-72 h; max response: active compounds read low. In a few lines:
as §1

The next test concerns C33A. The test is described as follows: Primary qHTS to identify gynecologic anti-cancer compounds using libraries of approved drugs and bioactive compounds (AID 1345084). Further: nearly all actives have a fitted effect of over 55% in size. Further: potency means the concentration at half of the fitted maximal effect. On activity change, negative = cytotoxicity: on the % scale 0 is the no-effect control and ±100 the full control effect. The following applies: Gynecologic cancer cell panel viability, ATPlite luminescence, 48 h; series mostly up to 57.5 µM. In a few lines: (§2)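 Cells, 1,000 per well, plated 16 h, then exposed 48 h at 37 C to compounds. Viability by ATPlite luminescence after 15 min at room temperature.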
A general note: In qHTS, concentration-response curves come from the screen itself.

The next test has as its system CAOV3. The test is described as above. The conditions noted are these: Gynecologic cancer cell panel viability, ATPlite luminescence, 48 h; series mostly up to 57.5 µM. In a few lines: as §2
The next test relates to CASKI. The description is as above. The following applies: Gynecologic cancer cell panel viability, ATPlite luminescence, 48 h; series mostly up to 57.5 µM. The method, boiled down: as §2
For another test, the system named is HeLa. The test is described as above. The conditions noted are these: Gynecologic cancer cell panel viability, ATPlite luminescence, 48 h; series mostly up to 57.5 µM. In a few lines: as §2
Another test has as its system OV90. The description is as above. The following applies: Gynecologic cancer cell panel viability, ATPlite luminescence, 48 h; series mostly up to 57.5 µM. In a few lines: as §2
A further test concerns PA-1. Described as above. The following applies: Gynecologic cancer cell panel viability, ATPlite luminescence, 48 h; series mostly up to 57.5 µM. In a few lines:
as §2

The test system of test [2] is HACAT. The test can be described thus: qHTS assay to identify novel small-molecules to repurpose for Merkel cell carcinoma treatment (AID 1296009). Further: nearly all actives have a fitted effect of over 60% in size. The following applies: MCC and control cell lines, CellTiter-Glo viability, 72 h; at 44.8 µM (top of the series) unless noted. In a few lines: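 Cells were incubated with compound for 72 hr at 37 degree celsius before CellTiter-Glo addition. Luminescence was normalized with no-cell wells as full cytotoxicity and DMSO as baseline.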

The next test deals with Es-2. The test is described as follows: Primary qHTS to identify gynecologic anti-cancer compounds using libraries of approved drugs and bioactive compounds (AID 1345084). Further: nearly all actives have a fitted effect of over 55% in size. Further: potency means the concentration at half of the fitted maximal effect. On activity change, negative = cytotoxicity: on the % scale 0 is the no-effect control and ±100 the full control effect. The following applies: Gynecologic cancer cell panel viability, ATPlite luminescence, 48 h; series mostly up to 57.5 µM. The method, boiled down:
as §2

The subject of the next test is Hek293T. The description is as above. The following applies: Gynecologic cancer cell panel viability, ATPlite luminescence, 48 h, control line for the selectivity index; series mostly up to 57.5 µM. In a few lines: as §2
For the next test, the system named is JEG-3. The description is as above. The following applies: Gynecologic cancer cell panel viability, ATPlite luminescence, 48 h; series mostly up to 57.5 µM. In a few lines:
as §2

For the compound `Nc1nc(Cl)nc2c1ncn2C1OC(CO)C(O)C1F` (centres undefined), the Potency in the test on HEK293 is 2.06 µM (active); in the test on HaCat [1] it was 1.46 µM (active); in the test with NIH3T3 it was 1.03 µM (active); in the test on CAOV3 it was 0.631 µM (active); in the test on CASKI, 3.98 µM (active); in the test with PA-1, 3.55 µM (active). The Potency result in the test with C33A, in the test on HeLa and in the test with OV90 was “inactive” throughout.
For the compound `O=C(Nc1ccc(-c2ccnc(Nc3ccc(N4CCOCC4)cc3)n2)cc1)C1CCCN1` (centres undefined), the Potency in the test with HEK293 is 6.51 µM (active). Also, the compound was classed as inactive in the test with HaCat [1] and with HACAT [2]. Besides, the Potency result in the test on C33A, in the test with CAOV3, with CASKI, in the test with Es-2, with HeLa and in the test on Hek293T was “inactive” each time. Besides, the Potency entry in the test with JEG-3 and in the test on OV90 was “inactive” each time.
Consider `CCCc1cc2c(N3CCN(C4=NCC(C)(C)S4)CC3)ncnc2s1`, for which the Potency in the test on HEK293 is 5.8 µM (active). For the same compound, the result in the test on HaCat [1] and in the test on HACAT [2] was inactive. In addition, the Potency result in the test with C33A, in the test with CAOV3, with CASKI, with Es-2, in the test with HeLa and in the test on JEG-3 was “inactive” throughout. The Potency entry with PA-1 is “inactive”.
In the case of `COc1ccc(-c2ccc3c(N4CCOCC4C)nc(N4CCOCC4C)nc3n2)cc1CO` (centres undefined), the Potency in the test on HEK293 is 0.146 µM (active); in the test with HaCat [1], 2.91 µM (active); in the test with NIH3T3, 0.231 µM (active); with Es-2 it was 0.282 µM (active); with Hek293T, 0.316 µM (active); with PA-1 it was 0.282 µM (active). In addition, in the test with JEG-3, the Potency entry is “inactive”.
With `CCc1ccccc1OC[C@@H](O)CN[C@H]1CCCc2ccccc21`, in the test with HEK293, the Potency was 23.1 µM (active). Besides, the outcome in the test with HaCat [1] and in the test with HACAT [2] was inactive. Besides, the max response with NIH3T3 is -24.4%. Moreover, the Potency entry in the test with C33A, in the test with CAOV3, in the test with CASKI, in the test with Es-2, with HeLa and in the test with Hek293T was “inactive” each time. The Potency entry with JEG-3, with OV90 and in the test with PA-1 was “inactive” each time.
In the case of `C#Cc1cccc(Nc2nc3cc(C(=O)O)ccc3c3cncnc23)c1`, the Potency was 16.4 µM (active) in the test with HEK293, 7.31 µM (active) with HaCat [1], 11.2 µM (active) in the test on HeLa and 3.55 µM (active) with PA-1. Also, the max response in the test on NIH3T3 was -50.8%. Further, the Potency result in the test on C33A and in the test on JEG-3 was “inactive” in each case.
As for `CNC1CN(c2ccc3c(=O)c(C(=O)O)cn(-c4nccs4)c3n2)CC1OC` (centres undefined), the Potency with HEK293 was 1.06 µM (active); in the test on HaCat [1] it was 1.68 µM (active); with NIH3T3 it was 0.211 µM (active); in the test on PA-1, 1.41 µM (active). Further, the activity change, negative = cytotoxicity is -13% [at 11.6 µM] in the test with CAOV3; -25.3% [at 11.6 µM] in the test on CASKI; -22.6% [at 11.6 µM] in the test on HeLa; -9.7% [at 11.6 µM] in the test on JEG-3; -6.73% [at 11.6 µM] in the test with OV90.
As for `C=C[C@@]1(C)C=C2C(=O)C(O)=C3[C@](C)(C(=O)O)CC[C@@H]4C[C@]34[C@]2(O)C(=O)C1`, the Potency in the test on HEK293 is 1.8 µM (active); with HaCat [1], 10.1 µM (active); with NIH3T3 it was 3.6 µM (active); in the test on Es-2 it was 10 µM (active); in the test with Hek293T it was 11.2 µM (active); in the test with PA-1 it was 11.2 µM (active). In addition, in the test with HeLa, the Potency entry is “inactive”.
Turning to `COc1cc(OC)c(NC(=O)c2ccc(Cc3cc4c(cc3C)C(C)(C)CCC4(C)C)o2)c(OC)c1`, in the test with HEK293, the Potency is 20.6 µM (active). Moreover, the max response is 3.56% with HaCat [1] and 4.87% with NIH3T3. For the same compound, the Potency entry with C33A, in the test on CAOV3, with CASKI, with Es-2, with HeLa and in the test with Hek293T was “inactive” each time. The Potency result with JEG-3, in the test with OV90 and in the test with PA-1 was “inactive” each time.
Turning to `Cc1nc(NC(=O)N2CCCC2C(N)=O)sc1-c1ccnc(C(C)(C)C(F)(F)F)c1` (centres undefined), the Potency with HEK293 was 10.3 µM (active); in the test with HaCat [1], 2.31 µM (active); in the test with NIH3T3, 9.2 µM (active); in the test on CASKI, 3.55 µM (active). The Potency result with C33A, in the test on Es-2, with Hek293T and in the test on JEG-3 was “inactive” each time.
As to `COc1ccc(CCc2nc3c(C)c(-c4c(C)noc4C)c(C)cc3n2CCN2CCOCC2)cc1`, in the test with HEK293, the Potency was 23.1 µM (active). Moreover, the max response in the test on HaCat [1] was -20.3%; in the test with NIH3T3, -12.8%. For the same compound, the Potency entry in the test on HeLa and with OV90 was “inactive” throughout.
With `COc1cc2c(Nc3cc(F)c(Cl)c(Cl)c3)ncnc2cc1OCC1CCCN(C)CCC1`, the Potency with HEK293 is 8.2 µM (active); in the test with HaCat [1], 0.082 µM (active); with NIH3T3, 5.17 µM (active); in the test on CAOV3, 12.6 µM (active); in the test with OV90, 15.8 µM (active). Also, in the test on JEG-3, the Potency entry was “inactive”.
